Laboratory results reported in the supplement of paper PMC10849652.
Of roughly 8,800 targets only a part is listed; those with a hit were picked by preference. About 0.5% of all pairs of compound and target were hits.

Assays:
Test in all cases: log2 fold change, soluble protein after heating vs DMSO (PISA); higher = thermal stabilisation; K562 lysate, 10 uM; active = over 0.2 and 3.5 SD of the protein, either way, in both replicates (recomputed)
alvocidib = compound: CN1CC[C@H](c2c(O)cc(O)c3c(=O)cc(-c4ccccc4Cl)oc23)[C@H](O)C1 [alvocidib]
Outline: (§1)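 Following dounce homogenisation of K562 pellets in PBS pH 7.4 with 1 mM MgCl2, crude extract at 1 mg/mL protein was incubated for 30 min with 10 μM compound. Aliquots were then heated for 3 min over 48°C-58°C and pooled, NP-40 was added to 0.5% at 4°C, and soluble protein was recovered as the supernatant at 21,000xg for 90 min. Channel-sum-equalised TMTpro 16plex LC-MS/MS quantified this protein. Each value, from duplicates, is a log-two fold change in thermal stability relative to solvent controls.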

Tubastatin A = compound: CN1CCc2c(c3ccccc3n2Cc2ccc(C(=O)NO)cc2)C1 [Tubastatin A]
Outline: as §1

[1] = compound: CNC(=O)C1=CC=CC=C1NC2=NC(=NC=C2Cl)NC3=C(C=C(C=C3)N4CCOCC4)OC
Outline: as §1

defactinib = compound: CNC(=O)c1ccc(Nc2ncc(C(F)(F)F)c(NCc3nccnc3N(C)S(C)(=O)=O)n2)cc1 [defactinib]
Outline: as §1

[2] = compound: CNc1nc(-c2ccc3c(N)n[nH]c3c2)cc(N2C[C@@H](C(=O)NC3CCCCC3)CC[C@H]2C)n1
Outline: as §1

encorafenib = compound: COC(=O)N[C@@H](C)CNc1nccc(-c2cn(C(C)C)nc2-c2cc(Cl)cc(NS(C)(=O)=O)c2F)n1 [encorafenib]
Outline: as §1

[3] = compound: COC(=O)[C@H](CCSC)NC(=O)C1=C(C=C(C=C1)NC[C@H](CS)N)C2=CC=CC=C2
Outline: as §1

alisertib = compound: COc1cc(Nc2ncc3c(n2)-c2ccc(Cl)cc2C(c2c(F)cccc2OC)=NC3)ccc1C(=O)O [alisertib]
Outline: as §1

[4] = compound: COc1cc2nc(-c3cc(F)ccc3O)nc(N[C@@H]3CNC[C@H]3C(C)(C)O)c2cc1OC
Outline: as §1

gefitinib = compound: COc1cc2ncnc(Nc3ccc(F)c(Cl)c3)c2cc1OCCCN1CCOCC1 [gefitinib]
Outline: as §1

Measured: log2 fold change

MYO1C (UniProt O00159)
Sequence of UniProt O00159 (O00159 whole entry, looked up): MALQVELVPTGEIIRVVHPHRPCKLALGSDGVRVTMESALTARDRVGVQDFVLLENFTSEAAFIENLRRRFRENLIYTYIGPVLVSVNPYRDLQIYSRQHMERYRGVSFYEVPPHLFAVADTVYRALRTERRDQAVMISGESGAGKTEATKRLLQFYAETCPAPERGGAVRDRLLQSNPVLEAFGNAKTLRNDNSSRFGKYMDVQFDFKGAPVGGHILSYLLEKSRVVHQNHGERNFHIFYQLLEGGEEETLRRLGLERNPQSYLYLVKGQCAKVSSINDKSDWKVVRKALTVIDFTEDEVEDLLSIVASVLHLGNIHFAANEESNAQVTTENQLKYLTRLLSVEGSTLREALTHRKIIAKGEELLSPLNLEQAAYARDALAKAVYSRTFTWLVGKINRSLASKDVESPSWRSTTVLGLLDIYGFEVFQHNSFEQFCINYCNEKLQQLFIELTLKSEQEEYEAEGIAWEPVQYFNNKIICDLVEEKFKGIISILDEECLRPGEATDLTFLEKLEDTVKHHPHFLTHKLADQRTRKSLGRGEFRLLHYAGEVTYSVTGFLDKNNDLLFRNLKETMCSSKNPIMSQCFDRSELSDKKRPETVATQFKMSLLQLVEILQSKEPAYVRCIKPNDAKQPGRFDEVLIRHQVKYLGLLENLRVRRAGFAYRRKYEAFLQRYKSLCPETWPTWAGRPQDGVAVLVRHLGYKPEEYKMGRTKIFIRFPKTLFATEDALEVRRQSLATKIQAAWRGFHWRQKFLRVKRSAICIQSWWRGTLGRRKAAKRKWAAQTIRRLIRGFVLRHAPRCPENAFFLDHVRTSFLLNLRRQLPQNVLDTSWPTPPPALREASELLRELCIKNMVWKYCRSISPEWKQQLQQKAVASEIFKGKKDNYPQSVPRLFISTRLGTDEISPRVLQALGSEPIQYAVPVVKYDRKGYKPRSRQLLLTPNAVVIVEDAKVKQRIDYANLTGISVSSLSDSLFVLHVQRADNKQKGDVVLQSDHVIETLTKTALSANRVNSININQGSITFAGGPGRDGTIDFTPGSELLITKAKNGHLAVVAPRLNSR
inactive: alvocidib 0.029 | Tubastatin A -0.114 | [1] -0.057 | defactinib 0.052 | [2] -0.045 | encorafenib 0.076 | [3] 0.049 | alisertib 0.008 | [4] 0.01 | gefitinib -0.02

NUF2 (UniProt Q9BZD4)
Sequence of UniProt Q9BZD4 (Q9BZD4 whole entry, looked up): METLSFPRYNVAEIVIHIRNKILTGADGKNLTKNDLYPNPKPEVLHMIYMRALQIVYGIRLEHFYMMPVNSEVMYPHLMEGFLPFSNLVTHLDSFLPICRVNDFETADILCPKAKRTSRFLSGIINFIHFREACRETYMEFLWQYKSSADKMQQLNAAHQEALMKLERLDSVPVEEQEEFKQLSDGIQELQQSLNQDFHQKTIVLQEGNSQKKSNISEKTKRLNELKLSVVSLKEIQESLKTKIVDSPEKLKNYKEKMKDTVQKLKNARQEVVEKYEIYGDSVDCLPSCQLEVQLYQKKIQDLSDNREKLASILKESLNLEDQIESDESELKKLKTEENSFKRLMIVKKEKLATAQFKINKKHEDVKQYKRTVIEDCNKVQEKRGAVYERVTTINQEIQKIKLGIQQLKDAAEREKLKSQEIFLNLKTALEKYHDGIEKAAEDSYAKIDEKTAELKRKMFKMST
active: [3] 0.264
inactive: alvocidib 0 | Tubastatin A -0.13 | [1] 0.03 | defactinib 0.021 | [2] -0.007 | encorafenib 0.027 | alisertib -0.012 | [4] 0.013 | gefitinib -0.033

NLRP2 (UniProt Q9NX02)
inactive: alvocidib 0.034 | Tubastatin A -0.227 | [1] 0 | defactinib 0.024 | [2] -0.044 | encorafenib 0.034 | alisertib -0.025 | [4] 0 | gefitinib -0.012
active: [3] -0.239

NSA2 (UniProt O95478)
inactive: alvocidib -0.291 | Tubastatin A -0.181 | [1] -0.017 | defactinib 0.058 | [2] 0.066 | encorafenib -0.184 | [3] -0.086 | alisertib -0.14 | [4] -0.012 | gefitinib 0.056

NUB1 (UniProt Q9Y5A7)
Sequence of UniProt Q9Y5A7 (Q9Y5A7 whole entry, looked up): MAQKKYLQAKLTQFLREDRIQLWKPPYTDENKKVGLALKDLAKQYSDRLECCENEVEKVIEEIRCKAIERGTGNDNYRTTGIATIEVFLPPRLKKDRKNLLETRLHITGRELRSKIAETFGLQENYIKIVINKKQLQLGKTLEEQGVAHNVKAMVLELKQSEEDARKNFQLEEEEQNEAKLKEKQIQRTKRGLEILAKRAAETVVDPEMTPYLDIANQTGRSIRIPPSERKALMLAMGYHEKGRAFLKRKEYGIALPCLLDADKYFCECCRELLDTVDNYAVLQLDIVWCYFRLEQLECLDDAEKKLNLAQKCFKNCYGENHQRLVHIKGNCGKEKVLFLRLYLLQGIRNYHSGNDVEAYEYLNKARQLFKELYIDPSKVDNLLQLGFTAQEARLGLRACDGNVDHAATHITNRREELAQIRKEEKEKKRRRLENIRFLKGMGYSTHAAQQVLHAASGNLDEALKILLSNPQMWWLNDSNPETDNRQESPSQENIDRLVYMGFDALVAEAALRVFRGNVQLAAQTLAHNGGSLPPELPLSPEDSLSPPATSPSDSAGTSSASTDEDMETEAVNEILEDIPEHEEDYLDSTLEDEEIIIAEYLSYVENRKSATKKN
inactive: alvocidib 0.033 | Tubastatin A -0.095 | [1] 0.037 | defactinib -0.007 | [2] 0.014 | encorafenib 0.022 | [3] 0.038 | alisertib -0.012 | [4] -0.004 | gefitinib -0.049

OGFOD2 (UniProt Q6N063)
inactive: alvocidib 0.029 | Tubastatin A 0.033 | [1] 0.059 | defactinib 0.015 | [2] -0.125 | encorafenib -0.054 | alisertib 0.009 | [4] -0.014 | gefitinib -0.065
active: [3] 0.223

NCAPD3 (UniProt P42695)
inactive: alvocidib -0.006 | Tubastatin A -0.224 | [1] 0.017 | defactinib 0.017 | [2] 0.013 | encorafenib 0.037 | [3] -0.018 | alisertib -0.017 | [4] 0 | gefitinib -0.002

MSI2 (UniProt Q96DH6)
Sequence of UniProt Q96DH6 (Q96DH6 whole entry, looked up): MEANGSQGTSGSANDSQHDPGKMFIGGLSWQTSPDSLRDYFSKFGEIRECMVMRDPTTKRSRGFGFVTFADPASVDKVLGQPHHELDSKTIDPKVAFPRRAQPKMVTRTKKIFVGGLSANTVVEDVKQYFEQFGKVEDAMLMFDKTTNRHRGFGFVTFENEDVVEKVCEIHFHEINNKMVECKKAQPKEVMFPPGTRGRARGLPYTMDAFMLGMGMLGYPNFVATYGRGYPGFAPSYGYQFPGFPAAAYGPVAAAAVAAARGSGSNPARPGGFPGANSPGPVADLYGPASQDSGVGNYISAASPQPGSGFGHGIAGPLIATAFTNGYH
inactive: alvocidib 0.035 | Tubastatin A -0.082 | [1] -0.04 | defactinib 0.076 | [2] -0.012 | encorafenib 0.144 | [3] -0.023 | alisertib 0.026 | [4] -0.012 | gefitinib -0.031

OSBP (UniProt P22059)
inactive: alvocidib 0 | Tubastatin A 0.06 | [1] -0.193 | defactinib -0.009 | [2] -0.155 | encorafenib 0.017 | [3] 0.001 | alisertib 0.026 | [4] 0.042 | gefitinib -0.045

NAP1L5 (UniProt Q96NT1)
inactive: alvocidib 0.161 | Tubastatin A -0.039 | [1] 0.008 | defactinib -0.032 | [2] -0.082 | encorafenib 0.01 | [3] -0.047 | alisertib 0.021 | [4] -0.039 | gefitinib 0.02

NUP160 (UniProt Q12769)
Sequence of UniProt Q12769 (Q12769 whole entry, looked up): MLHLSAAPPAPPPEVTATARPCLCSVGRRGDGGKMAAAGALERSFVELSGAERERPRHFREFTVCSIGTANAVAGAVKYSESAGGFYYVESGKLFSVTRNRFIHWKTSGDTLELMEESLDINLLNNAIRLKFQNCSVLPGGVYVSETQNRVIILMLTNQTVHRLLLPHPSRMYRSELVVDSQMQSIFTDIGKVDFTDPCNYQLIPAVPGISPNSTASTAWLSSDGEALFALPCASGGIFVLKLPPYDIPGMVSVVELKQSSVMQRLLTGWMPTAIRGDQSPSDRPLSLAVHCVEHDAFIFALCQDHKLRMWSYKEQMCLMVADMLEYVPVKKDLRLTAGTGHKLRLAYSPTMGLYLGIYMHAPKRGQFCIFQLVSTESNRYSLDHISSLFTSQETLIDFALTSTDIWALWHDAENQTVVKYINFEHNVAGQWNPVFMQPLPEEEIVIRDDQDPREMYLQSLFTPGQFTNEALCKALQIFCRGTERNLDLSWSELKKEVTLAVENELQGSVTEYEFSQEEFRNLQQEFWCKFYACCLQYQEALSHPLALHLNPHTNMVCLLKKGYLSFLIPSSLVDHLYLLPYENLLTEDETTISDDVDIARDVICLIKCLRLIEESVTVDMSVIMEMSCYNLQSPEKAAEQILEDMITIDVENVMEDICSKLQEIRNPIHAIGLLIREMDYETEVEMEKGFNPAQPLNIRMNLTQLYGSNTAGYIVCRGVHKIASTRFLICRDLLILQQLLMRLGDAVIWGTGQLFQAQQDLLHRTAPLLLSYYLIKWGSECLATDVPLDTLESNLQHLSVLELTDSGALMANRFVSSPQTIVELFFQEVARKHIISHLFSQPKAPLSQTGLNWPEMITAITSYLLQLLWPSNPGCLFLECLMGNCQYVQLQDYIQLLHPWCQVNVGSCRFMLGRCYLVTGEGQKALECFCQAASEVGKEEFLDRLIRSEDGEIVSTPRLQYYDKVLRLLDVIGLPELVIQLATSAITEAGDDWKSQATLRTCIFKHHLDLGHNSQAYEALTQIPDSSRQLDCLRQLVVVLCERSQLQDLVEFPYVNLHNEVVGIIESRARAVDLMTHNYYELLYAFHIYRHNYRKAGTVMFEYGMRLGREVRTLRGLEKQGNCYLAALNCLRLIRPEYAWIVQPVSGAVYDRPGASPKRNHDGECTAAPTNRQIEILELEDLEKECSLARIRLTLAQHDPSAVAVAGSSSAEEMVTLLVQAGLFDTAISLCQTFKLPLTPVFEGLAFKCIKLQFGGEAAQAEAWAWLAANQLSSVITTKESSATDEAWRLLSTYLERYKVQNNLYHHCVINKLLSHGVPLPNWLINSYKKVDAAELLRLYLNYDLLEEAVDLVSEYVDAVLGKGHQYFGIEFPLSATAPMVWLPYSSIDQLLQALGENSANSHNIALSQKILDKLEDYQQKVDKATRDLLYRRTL
inactive: alvocidib 0.029 | Tubastatin A -0.143 | [1] 0.045 | defactinib 0.004 | [2] -0.03 | encorafenib 0.059 | [3] -0.195 | alisertib 0.015 | [4] 0.004 | gefitinib 0.031

NQO1 (UniProt P15559)
Sequence of UniProt P15559 (P15559 whole entry, looked up): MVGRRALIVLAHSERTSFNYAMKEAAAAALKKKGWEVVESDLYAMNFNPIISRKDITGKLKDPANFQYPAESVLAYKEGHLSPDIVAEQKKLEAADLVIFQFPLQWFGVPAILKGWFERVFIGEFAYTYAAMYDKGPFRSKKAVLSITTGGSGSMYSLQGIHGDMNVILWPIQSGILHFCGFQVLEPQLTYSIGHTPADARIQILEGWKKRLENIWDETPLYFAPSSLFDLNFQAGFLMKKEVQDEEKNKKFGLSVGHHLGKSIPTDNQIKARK
inactive: alvocidib 0.007 | Tubastatin A -0.079 | [1] 0.068 | defactinib 0.003 | [2] -0.111 | encorafenib 0.043 | [3] 0.159 | alisertib -0.001 | [4] -0.042 | gefitinib 0.009

NEXN (UniProt Q0ZGT2)
inactive: alvocidib -0.102 | Tubastatin A -0.049 | [1] 0.026 | defactinib 0.134 | [2] 0.158 | encorafenib -0.096 | [3] 0.044 | alisertib 0.004 | [4] -0.086 | gefitinib 0.092

PANK4 (UniProt Q9NVE7)
active: [3] 0.498
inactive: alvocidib -0.009 | Tubastatin A -0.117 | [1] 0.018 | defactinib 0.01 | [2] 0.019 | encorafenib -0.011 | alisertib -0.028 | [4] 0.013 | gefitinib -0.017

NOSIP (UniProt Q9Y314)
inactive: alvocidib -0.02 | Tubastatin A -0.156 | [1] 0.018 | defactinib 0.05 | [2] 0.004 | encorafenib 0.014 | [3] 0.02 | alisertib -0.016 | [4] 0.015 | gefitinib -0.049

NARF (UniProt Q9UHQ1)
inactive: alvocidib 0.001 | Tubastatin A 0.011 | [1] 0.031 | defactinib -0.015 | [2] -0.014 | encorafenib 0.047 | [3] 0.003 | alisertib -0.021 | [4] -0.019 | gefitinib -0.007

NAA30 (UniProt Q147X3)
Sequence of UniProt Q147X3 (Q147X3 whole entry, looked up): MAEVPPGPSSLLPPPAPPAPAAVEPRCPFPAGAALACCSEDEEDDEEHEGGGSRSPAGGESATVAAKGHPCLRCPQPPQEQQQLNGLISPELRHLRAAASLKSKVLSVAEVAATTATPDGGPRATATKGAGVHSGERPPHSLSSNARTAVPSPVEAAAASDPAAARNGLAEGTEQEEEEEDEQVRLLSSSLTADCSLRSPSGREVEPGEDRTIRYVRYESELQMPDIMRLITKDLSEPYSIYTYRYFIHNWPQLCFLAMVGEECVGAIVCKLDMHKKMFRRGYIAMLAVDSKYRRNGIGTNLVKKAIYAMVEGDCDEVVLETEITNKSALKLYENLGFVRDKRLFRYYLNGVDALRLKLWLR
inactive: alvocidib -0.03 | Tubastatin A 0.051 | [1] -0.023 | defactinib 0.002 | [2] 0.023 | encorafenib -0.032 | [3] 0.008 | alisertib 0.039 | [4] -0.066 | gefitinib 0.015

OLA1 (UniProt Q9NTK5)
inactive: alvocidib -0.002 | Tubastatin A -0.095 | [1] 0.019 | defactinib -0.029 | [2] -0.02 | encorafenib 0.008 | [3] -0.004 | alisertib 0.017 | [4] 0.011 | gefitinib -0.026

OAT (UniProt P04181)
Sequence of UniProt P04181 (P04181 whole entry, looked up): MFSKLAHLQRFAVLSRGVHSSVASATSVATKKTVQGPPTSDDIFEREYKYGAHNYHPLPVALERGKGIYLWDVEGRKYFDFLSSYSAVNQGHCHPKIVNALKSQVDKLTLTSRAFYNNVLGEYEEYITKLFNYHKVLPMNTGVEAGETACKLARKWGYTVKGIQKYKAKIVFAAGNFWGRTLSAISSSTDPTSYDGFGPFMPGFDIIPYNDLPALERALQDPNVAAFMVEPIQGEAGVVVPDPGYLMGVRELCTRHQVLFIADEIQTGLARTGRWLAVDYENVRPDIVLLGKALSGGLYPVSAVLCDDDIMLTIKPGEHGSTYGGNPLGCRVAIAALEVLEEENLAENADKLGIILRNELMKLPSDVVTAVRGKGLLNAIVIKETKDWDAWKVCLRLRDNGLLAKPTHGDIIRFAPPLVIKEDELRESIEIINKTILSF
inactive: alvocidib -0.023 | Tubastatin A -0.016 | [1] -0.03 | defactinib -0.016 | [2] -0.023 | encorafenib -0.022 | [3] 0.091 | alisertib 0.036 | [4] 0.006 | gefitinib 0.008

MT-CYB (UniProt P00156)
inactive: alvocidib -0.326 | Tubastatin A 0.078 | [1] -0.027 | defactinib 0.091 | [2] 0.129 | encorafenib 0.036 | [3] -0.093 | alisertib -0.131 | [4] 0.062 | gefitinib 0.102

NFKBIB (UniProt Q15653)
inactive: alvocidib -0.146 | Tubastatin A -0.077 | [1] 0.053 | defactinib -0.007 | [2] -0.006 | encorafenib 0.006 | [3] 0.06 | alisertib 0 | [4] -0.031 | gefitinib 0.064

NBN (UniProt O60934)
inactive: alvocidib 0.008 | Tubastatin A -0.041 | [1] -0.006 | defactinib -0.029 | [2] 0.014 | encorafenib 0.022 | [3] 0.048 | alisertib -0.009 | [4] 0.018 | gefitinib -0.061

NUSAP1 (UniProt Q9BXS6)
inactive: alvocidib -0.17 | Tubastatin A 0.029 | [1] -0.02 | defactinib 0.027 | [2] 0.07 | encorafenib 0.012 | [3] -0.028 | alisertib 0.01 | [4] -0.002 | gefitinib -0.012

MYOM1 (UniProt P52179)
inactive: alvocidib 0.039 | Tubastatin A -0.033 | [1] -0.092 | defactinib 0.194 | [2] 0.139 | encorafenib 0.065 | [3] -0.011 | alisertib 0.215 | [4] -0.06 | gefitinib 0.026

MYCBP (UniProt Q99417)
inactive: alvocidib -0.244 | Tubastatin A 0.045 | [1] -0.02 | defactinib 0.022 | [2] -0.031 | encorafenib 0.005 | [3] -0.069 | alisertib 0.022 | [4] -0.001 | gefitinib -0.029

NT5DC2 isoform 2 (UniProt Q9H857)
inactive: alvocidib -0.037 | Tubastatin A 0.02 | [1] 0.026 | defactinib 0.007 | [2] 0.032 | encorafenib -0.037 | [3] -0.035 | alisertib 0.013 | [4] -0.001 | gefitinib -0.055

NEBL isoform 2 (UniProt O76041)
inactive: alvocidib -0.079 | Tubastatin A 0.07 | [1] 0.012 | defactinib 0.011 | [2] 0.023 | encorafenib 0.009 | [3] -0.043 | alisertib -0.024 | [4] -0.003 | gefitinib 0.037

NUDT5 (UniProt Q9UKK9)
inactive: alvocidib -0.137 | Tubastatin A 0.052 | [1] -0.01 | defactinib 0.072 | [2] -0.018 | encorafenib 0.034 | [3] 0.006 | alisertib 0.004 | [4] 0.003 | gefitinib -0.002

PAN2 isoform 2 (UniProt Q504Q3)
inactive: alvocidib -0.023 | Tubastatin A -0.025 | [1] -0.018 | defactinib -0.099 | [2] -0.046 | encorafenib 0.08 | [3] -0.041 | alisertib 0 | [4] -0.043 | gefitinib -0.044

NUP210 (UniProt Q8TEM1)
inactive: alvocidib 0.014 | Tubastatin A 0.107 | [1] -0.061 | defactinib 0.035 | [2] -0.011 | encorafenib 0.086 | [3] 0.145 | alisertib 0.009 | [4] 0.002 | gefitinib 0.003
